# Results from the supplement of paper PMC11732987, “Enantioselective OTUD7B fragment discovery through chemoproteomics screening and high-throughput optimisation” (Communications Chemistry, 2025).
# Unmarked numbers belong to inactive results.
# Legend:
# Assay in all cases: log2 ratio of Biotin-Ahx-Ub-VS probe labelling (fragment/DMSO); higher = less target engagement (more negative = stronger competition), active = hit call of the paper (q ≤ 0.05, log2 ratio ≤ -1)
# Conditions in all cases: compound concentration: 200 uM; treatment time: 3 h
# USP9X = USP9X (UniProt Q93008)
# USP9X, sequence (Q93008 whole entry, the tested form may be a part): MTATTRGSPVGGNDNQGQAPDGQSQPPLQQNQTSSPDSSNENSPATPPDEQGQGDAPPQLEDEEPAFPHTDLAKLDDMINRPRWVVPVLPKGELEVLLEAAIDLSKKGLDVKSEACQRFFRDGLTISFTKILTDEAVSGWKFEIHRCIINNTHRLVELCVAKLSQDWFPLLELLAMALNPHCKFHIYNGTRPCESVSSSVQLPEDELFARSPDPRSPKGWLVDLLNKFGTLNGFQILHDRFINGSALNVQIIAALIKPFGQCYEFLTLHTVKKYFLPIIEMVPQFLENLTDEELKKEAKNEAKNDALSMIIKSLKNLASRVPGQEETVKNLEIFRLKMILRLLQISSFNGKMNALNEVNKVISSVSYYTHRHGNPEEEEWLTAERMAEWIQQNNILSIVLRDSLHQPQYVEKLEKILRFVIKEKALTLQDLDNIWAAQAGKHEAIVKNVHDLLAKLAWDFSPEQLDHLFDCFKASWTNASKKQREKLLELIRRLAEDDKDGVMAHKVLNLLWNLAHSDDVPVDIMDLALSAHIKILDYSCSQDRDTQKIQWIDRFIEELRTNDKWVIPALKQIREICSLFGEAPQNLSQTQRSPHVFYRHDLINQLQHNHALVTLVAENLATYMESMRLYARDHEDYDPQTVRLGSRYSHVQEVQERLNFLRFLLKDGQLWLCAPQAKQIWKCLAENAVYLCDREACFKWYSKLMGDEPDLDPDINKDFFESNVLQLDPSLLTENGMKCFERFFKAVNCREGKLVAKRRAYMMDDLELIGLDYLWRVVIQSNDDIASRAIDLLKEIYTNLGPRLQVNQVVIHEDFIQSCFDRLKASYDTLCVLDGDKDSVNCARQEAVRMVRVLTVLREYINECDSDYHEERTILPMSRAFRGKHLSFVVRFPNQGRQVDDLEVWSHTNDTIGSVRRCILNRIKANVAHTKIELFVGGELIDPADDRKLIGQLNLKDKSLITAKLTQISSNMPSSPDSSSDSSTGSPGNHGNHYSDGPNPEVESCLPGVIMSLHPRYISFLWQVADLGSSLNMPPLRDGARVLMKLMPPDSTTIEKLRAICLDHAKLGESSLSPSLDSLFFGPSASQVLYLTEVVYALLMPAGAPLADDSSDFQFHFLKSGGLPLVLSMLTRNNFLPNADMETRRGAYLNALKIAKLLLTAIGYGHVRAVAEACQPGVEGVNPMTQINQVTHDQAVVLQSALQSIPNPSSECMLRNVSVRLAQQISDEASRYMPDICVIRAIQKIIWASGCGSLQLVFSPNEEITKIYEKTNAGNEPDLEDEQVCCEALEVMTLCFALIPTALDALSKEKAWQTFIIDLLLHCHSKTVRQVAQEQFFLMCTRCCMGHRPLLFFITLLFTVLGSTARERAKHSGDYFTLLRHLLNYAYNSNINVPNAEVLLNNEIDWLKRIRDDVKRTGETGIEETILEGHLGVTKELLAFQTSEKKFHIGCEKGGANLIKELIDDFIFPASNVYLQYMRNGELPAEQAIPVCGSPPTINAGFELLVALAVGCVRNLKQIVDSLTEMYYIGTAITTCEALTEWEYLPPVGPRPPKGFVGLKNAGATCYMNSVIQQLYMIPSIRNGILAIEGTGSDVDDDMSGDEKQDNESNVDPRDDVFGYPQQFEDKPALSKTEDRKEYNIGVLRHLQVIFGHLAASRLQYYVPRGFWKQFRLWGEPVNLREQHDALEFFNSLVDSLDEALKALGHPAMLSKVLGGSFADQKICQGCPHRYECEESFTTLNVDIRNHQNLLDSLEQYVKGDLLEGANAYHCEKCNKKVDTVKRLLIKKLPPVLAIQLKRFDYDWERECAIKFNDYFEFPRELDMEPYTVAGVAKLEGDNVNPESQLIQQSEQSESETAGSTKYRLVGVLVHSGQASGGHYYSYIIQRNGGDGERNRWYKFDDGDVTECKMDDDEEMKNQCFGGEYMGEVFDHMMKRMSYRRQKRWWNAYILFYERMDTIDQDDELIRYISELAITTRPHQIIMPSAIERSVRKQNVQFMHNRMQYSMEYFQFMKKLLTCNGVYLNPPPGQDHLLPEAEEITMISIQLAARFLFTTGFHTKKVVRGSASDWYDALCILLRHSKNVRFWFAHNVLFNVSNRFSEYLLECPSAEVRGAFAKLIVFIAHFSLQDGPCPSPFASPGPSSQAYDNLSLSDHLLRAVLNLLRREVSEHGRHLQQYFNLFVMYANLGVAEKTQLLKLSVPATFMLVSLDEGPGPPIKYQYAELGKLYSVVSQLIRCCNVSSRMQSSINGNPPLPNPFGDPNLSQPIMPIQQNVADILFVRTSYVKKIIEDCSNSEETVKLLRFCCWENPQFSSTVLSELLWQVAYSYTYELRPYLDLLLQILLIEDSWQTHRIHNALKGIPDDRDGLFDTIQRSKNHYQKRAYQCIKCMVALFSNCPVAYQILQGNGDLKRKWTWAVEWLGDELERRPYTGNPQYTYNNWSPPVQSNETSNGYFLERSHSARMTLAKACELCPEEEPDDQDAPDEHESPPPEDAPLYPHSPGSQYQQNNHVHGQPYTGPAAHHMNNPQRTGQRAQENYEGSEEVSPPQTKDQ
# Outline: (§1)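 HEK293T lysate, 495 µg per sample in Tris/CHAPS/IGEPAL buffer with protease inhibitors, was treated in triplicate with fragment at 200 µM or vehicle for 3 h and then with Biotin-Ahx-Ub-VS at 0.5 µM final for 1 h. Labelled DUBs were NeutrAvidin-enriched, digested with LysC and trypsin, and run by diaPASEF LC-MS/MS. Spectronaut label-free quantities were global-median-normalised, and values are average log2 fragment/vehicle ratios by unpaired t-test on proteins with ≥2 unique peptides.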
# UniProt O00487 = biological target: UniProt O00487
# UniProt O00487, sequence (O00487 whole entry): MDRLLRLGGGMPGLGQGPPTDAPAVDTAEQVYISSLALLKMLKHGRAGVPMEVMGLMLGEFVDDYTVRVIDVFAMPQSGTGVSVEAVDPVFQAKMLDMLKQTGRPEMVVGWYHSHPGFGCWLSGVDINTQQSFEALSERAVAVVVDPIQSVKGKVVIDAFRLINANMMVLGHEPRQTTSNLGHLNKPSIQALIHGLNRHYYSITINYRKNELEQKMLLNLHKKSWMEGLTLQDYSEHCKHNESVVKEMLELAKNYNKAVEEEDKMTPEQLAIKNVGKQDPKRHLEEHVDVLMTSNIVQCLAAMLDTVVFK
# Outline: as §1
# UniProt O00507 = biological target: UniProt O00507
# Outline: as §1
# UniProt P51784 = biological target: UniProt P51784
# UniProt P51784, sequence (P51784 whole entry): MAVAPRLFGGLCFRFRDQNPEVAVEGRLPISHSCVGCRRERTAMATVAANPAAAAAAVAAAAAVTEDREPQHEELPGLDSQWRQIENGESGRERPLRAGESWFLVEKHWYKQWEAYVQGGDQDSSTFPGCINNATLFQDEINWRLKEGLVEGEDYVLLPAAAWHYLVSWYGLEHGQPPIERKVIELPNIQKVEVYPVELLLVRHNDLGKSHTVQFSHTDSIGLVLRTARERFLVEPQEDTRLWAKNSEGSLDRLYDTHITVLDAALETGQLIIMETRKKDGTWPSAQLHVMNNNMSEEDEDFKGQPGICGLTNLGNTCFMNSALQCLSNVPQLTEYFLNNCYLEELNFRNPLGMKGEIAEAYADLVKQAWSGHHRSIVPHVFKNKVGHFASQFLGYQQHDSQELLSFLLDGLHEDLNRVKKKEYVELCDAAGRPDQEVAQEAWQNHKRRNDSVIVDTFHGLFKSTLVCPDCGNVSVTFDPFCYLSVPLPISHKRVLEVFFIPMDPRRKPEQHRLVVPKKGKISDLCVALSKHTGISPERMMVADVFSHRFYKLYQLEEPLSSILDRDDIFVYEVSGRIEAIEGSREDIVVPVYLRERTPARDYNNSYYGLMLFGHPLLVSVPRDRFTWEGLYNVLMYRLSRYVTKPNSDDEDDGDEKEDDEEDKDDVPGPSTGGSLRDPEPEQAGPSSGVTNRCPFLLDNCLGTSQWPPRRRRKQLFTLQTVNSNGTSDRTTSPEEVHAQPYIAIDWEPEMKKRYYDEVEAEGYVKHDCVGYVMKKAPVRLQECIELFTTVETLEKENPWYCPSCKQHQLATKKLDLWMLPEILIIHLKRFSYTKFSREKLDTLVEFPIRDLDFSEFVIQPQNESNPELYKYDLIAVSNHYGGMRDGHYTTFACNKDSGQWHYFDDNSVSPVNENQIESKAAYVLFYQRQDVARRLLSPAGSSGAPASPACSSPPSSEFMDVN
# Outline: as §1
# UniProt Q5T2D3 = biological target: T1, UniProt Q5T2D3
# T1 sequence (whole entry): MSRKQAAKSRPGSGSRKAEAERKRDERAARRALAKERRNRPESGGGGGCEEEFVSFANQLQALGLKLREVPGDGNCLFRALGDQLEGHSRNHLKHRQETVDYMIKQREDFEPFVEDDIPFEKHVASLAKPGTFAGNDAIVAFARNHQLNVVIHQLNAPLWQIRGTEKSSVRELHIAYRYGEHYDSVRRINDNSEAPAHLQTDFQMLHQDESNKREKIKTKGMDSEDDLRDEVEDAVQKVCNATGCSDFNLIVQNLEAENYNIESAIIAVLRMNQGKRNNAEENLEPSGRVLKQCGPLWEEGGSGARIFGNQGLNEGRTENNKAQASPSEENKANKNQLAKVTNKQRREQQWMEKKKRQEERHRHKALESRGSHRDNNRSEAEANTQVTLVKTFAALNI
# Outline: as §1
# UniProt Q8TE49 = biological target: T2, UniProt Q8TE49
# T2 sequence (whole entry): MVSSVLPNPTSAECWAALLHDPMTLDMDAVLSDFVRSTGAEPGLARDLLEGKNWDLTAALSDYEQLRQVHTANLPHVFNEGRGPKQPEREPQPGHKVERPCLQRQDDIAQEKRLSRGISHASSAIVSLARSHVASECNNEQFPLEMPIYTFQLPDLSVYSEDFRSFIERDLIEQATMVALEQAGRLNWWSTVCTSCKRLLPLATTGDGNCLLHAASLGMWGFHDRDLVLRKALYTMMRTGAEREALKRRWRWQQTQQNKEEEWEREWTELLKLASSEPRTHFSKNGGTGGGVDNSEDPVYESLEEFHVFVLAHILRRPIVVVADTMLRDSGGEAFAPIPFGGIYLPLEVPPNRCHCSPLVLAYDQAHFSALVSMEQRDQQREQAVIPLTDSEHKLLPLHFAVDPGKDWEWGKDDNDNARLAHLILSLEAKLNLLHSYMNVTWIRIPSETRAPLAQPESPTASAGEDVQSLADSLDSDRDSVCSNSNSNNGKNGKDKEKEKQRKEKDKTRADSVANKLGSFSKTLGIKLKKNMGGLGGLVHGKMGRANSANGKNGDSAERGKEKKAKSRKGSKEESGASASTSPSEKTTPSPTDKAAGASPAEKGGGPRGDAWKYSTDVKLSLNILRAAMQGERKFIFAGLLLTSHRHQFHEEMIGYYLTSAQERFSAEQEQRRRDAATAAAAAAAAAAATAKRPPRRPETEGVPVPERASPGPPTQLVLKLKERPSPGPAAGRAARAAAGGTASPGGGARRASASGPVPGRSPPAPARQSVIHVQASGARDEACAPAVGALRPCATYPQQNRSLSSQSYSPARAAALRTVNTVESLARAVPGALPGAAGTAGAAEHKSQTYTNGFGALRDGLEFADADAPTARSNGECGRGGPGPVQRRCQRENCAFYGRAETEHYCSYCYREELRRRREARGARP
# Outline: as §1
# UniProt Q9P2H5 = biological target: T3, UniProt Q9P2H5
# T3 sequence (whole entry): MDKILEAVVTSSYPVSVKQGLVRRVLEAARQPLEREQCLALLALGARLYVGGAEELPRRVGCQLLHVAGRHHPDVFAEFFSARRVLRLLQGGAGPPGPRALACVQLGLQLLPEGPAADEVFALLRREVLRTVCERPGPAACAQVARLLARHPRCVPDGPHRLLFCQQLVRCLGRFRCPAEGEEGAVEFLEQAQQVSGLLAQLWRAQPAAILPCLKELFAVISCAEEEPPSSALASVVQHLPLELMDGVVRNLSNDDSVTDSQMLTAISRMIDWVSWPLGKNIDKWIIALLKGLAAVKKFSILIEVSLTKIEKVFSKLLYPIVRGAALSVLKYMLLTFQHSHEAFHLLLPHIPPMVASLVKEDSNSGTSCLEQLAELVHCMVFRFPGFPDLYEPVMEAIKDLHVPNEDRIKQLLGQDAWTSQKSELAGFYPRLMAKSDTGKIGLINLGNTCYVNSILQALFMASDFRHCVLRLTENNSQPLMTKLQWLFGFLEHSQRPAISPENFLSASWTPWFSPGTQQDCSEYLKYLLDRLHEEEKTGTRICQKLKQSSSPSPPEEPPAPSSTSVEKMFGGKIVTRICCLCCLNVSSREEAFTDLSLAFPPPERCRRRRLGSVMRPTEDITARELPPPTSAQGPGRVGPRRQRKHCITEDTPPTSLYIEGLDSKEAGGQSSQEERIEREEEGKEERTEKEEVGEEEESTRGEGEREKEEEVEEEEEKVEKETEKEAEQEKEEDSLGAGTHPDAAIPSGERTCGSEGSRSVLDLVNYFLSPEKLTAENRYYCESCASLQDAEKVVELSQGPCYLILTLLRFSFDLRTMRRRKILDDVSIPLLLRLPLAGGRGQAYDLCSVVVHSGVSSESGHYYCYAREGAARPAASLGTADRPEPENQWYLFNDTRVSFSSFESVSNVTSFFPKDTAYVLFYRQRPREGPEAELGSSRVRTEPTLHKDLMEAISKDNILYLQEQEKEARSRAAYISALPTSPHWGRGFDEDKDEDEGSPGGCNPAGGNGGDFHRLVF
# Outline: as §1
# UniProt Q9UGI0 = biological target: T4, UniProt Q9UGI0
# T4 sequence (whole entry): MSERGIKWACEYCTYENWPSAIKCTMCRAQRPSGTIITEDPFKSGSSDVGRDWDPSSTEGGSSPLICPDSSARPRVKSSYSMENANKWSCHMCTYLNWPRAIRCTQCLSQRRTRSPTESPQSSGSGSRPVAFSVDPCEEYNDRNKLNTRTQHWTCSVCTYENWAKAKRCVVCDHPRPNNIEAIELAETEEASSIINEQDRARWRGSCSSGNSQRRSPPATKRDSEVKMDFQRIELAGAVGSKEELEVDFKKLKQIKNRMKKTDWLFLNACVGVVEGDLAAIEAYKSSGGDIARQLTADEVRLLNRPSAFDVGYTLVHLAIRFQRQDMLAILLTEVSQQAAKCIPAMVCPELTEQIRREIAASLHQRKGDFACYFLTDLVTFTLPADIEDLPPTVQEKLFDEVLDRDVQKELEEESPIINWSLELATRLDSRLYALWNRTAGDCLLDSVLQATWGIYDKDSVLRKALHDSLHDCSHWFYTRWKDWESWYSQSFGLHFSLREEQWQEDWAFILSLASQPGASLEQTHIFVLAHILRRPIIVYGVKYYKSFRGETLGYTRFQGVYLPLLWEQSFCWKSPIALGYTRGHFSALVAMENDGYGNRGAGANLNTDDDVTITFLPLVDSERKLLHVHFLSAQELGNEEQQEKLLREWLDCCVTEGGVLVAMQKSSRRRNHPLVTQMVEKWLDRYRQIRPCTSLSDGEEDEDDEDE
# Outline: as §1
# YOD1 = biological target: T5, YOD1 (UniProt Q5VVQ6)
# T5 sequence (whole entry): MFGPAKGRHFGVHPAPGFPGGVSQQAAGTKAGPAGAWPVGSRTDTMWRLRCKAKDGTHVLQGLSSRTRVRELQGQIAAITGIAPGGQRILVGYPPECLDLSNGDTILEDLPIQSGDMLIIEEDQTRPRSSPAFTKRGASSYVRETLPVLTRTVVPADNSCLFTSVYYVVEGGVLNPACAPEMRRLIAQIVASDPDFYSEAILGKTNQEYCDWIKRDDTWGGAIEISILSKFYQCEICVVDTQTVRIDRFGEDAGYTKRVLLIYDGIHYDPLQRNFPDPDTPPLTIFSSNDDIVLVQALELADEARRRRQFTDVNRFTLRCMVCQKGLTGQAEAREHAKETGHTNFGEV
# Outline: as §1
compound,measurement,setting,value
O=C(CCl)N1CCN(C(=O)N2CCCCC2)CC1,log2 ratio of Biotin-Ahx-Ub-VS probe labelling,USP9X,-1.11 (active)
same,log2 ratio of Biotin-Ahx-Ub-VS probe labelling,UniProt O00487,-0.0311
same,log2 ratio of Biotin-Ahx-Ub-VS probe labelling,UniProt O00507,-1.18 (active)
same,log2 ratio of Biotin-Ahx-Ub-VS probe labelling,UniProt P51784,-0.772
same,log2 ratio of Biotin-Ahx-Ub-VS probe labelling,UniProt Q5T2D3,-0.618
same,log2 ratio of Biotin-Ahx-Ub-VS probe labelling,UniProt Q8TE49,-0.968
same,log2 ratio of Biotin-Ahx-Ub-VS probe labelling,UniProt Q9P2H5,-0.897
same,log2 ratio of Biotin-Ahx-Ub-VS probe labelling,UniProt Q9UGI0,-1.27 (active)
same,log2 ratio of Biotin-Ahx-Ub-VS probe labelling,YOD1,-0.827
